According to PubChem BioAssay AID1159580 (chemical genetic matrix, 2015):
The campaign covered roughly 5,500 compounds. About 2,000 (36%) were called active. Another 18% or so got no clear call; they are omitted. Rule as the data show it: active = normalized growth mostly below about 0.91 (no sharp cut-off); inconclusive = no clear call, values can overlap the other calls; inactive = mostly above about 0.92. This is one part of the list.

Experiment: chemical genetic growth profiling, strain panel (AID 1159580);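 also: tested at 20 µM; growth read once vehicle control cultures reached saturation at 30 °C; 1 = growth at the plate median or of vehicle wells; lower values mean less growth of the strain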
Settings: growth OD

Measured: normalized growth

CC(=O)N/C(=C/c1ccc2c(c1)OCO2)C(=O)O
inactive: S. cerevisiae deletion strains, locus YAL013W, strain DEP1, stronger effect = lower value 1.01 | S. cerevisiae deletion strains, locus YBR229C, strain ROT2, stronger effect = lower value 1 | S. cerevisiae deletion strains, locus YCL061C, strain MRC1, stronger effect = lower value 1.02 | S. cerevisiae deletion strains, locus YDL101C, strain DUN1, stronger effect = lower value 1 | S. cerevisiae deletion strains, locus YDR150W, strain NUM1, stronger effect = lower value 0.915 | S. cerevisiae deletion strains, locus YEL061C, strain CIN8, stronger effect = lower value 1.02 | S. cerevisiae deletion strains, locus YGR078C, strain PAC10, stronger effect = lower value 1 | S. cerevisiae deletion strains, locus YGR229C, strain SMI1, stronger effect = lower value 1.02 | S. cerevisiae deletion strains, locus YHR030C, strain SLT2, stronger effect = lower value 1.06 | S. cerevisiae deletion strains, locus YHR087W, strain rtc3, stronger effect = lower value 1 | S. cerevisiae deletion strains, locus YJL187C, strain SWE1, stronger effect = lower value 1.01 | S. cerevisiae deletion strains, locus YJR043C, strain POL32, stronger effect = lower value 1.01 | S. cerevisiae deletion strains, locus YJR075W, strain HOC1, stronger effect = lower value 1.02 | S. cerevisiae deletion strains, locus YKL190W, strain CNB1, stronger effect = lower value 1.01 | S. cerevisiae deletion strains, locus YLR039C, strain RIC1, stronger effect = lower value 1.07 | S. cerevisiae deletion strains, locus YLR058C, strain SHM2 (second series), stronger effect = lower value 1.01 | S. cerevisiae deletion strains, locus YLR085C, strain ARP6, stronger effect = lower value 1.02 | S. cerevisiae deletion strains, locus YLR262C, strain YPT6, stronger effect = lower value 1.07 | S. cerevisiae deletion strains, locus YML094W, strain GIM5, stronger effect = lower value 1.01 | S. cerevisiae deletion strains, locus YMR219W, strain ESC1, stronger effect = lower value 1 | S. cerevisiae deletion strains, locus YMR263W, strain SAP30, stronger effect = lower value 1.01 | S. cerevisiae deletion strains, locus YNL153C, strain GIM3, stronger effect = lower value 1.01 | S. cerevisiae deletion strains, locus YNL298W, strain CLA4 (second series), stronger effect = lower value 1.01 | S. cerevisiae deletion strains, locus YNL322C, strain KRE1, stronger effect = lower value 1 | S. cerevisiae deletion strains, locus YNR030W, strain Alg12, stronger effect = lower value 1.01 | S. cerevisiae deletion strains, locus YOL006C, strain TOP1, stronger effect = lower value 1.04 | S. cerevisiae deletion strains, locus YPL055C, strain LGE1, stronger effect = lower value 0.87 | S. cerevisiae deletion strains, locus YPL241C, strain CIN2, stronger effect = lower value 1 | S. cerevisiae deletion strains, locus YPR135W, strain CTF4, stronger effect = lower value 0.998 | S. cerevisiae strains, strain wild type, stronger effect = lower value 1.02
